Measured values: PubChem BioAssay (NCATS)
Several values for one entry are separate records, joined by “and”; a condition that tells them apart may be missing. Identical values can stand only once. Inconclusive results are not listed. Entries that show only a call come without a potency. Some structures have more than one record in an assay (separate samples or runs), and their calls can disagree. Activity calls are given as the source filed them. Calls come from the whole dose curve; as a rule, active = well fitted curve in the direction sought with a large enough effect; inconclusive = small, poorly fitted or top-dose-only effect, or another doubt; inactive = no such curve, though single readings can be large; an effect the other way counts as inactive or inconclusive.

Assays:
[1] = Viability qHTS for spleen associated tyrosine kinase inhibitor (SYKi) naive MV4-11 cells (AID 1963823); note: nearly all actives have a fitted effect of over 40% in size
In short: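 Compounds were dispensed acoustically onto plates, MV4-11 cells (SYKi-naive) added at 500 per well, and plates incubated 72 hr at 37 C. CellTiter-Glo was added and luminescence measured after 10 min.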

[2] = Viability qHTS for spleen associated tyrosine kinase inhibitor (SYKi) drug resistant MV4-11 cells (AID 1963824); note: nearly all actives have a fitted effect of over 35% in size
In short: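 SYK inhibitor-resistant MV4-11 AML cells, 500 per well, added to predispensed compounds and incubated 72 hr at 37 C, 5% CO2. Viability measured by CellTiter-Glo luminescence after 10 min at room temperature.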

[3] = Quantitative highthroughput screen to assess conditional lethalithy of NOMO1 cells grown in RPMI1640 with untreated serum (RPMI+s) (AID 1963876); note: nearly all actives have a fitted effect of over 35% in size
In short: (§1)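 Each medium arm—HPLM with 10% dialyzed FBS, or RPMI1640 with 5 mM glucose and 10% untreated or dialyzed FBS—was screened against an 11-point, 3-fold compound titration for 48 h at 37 °C, with CellTiter-Glo luminescence as endpoint.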

[4] = Quantitative highthroughput screen to assess conditional lethalithy of NOMO1 cells grown in RPMI1640 with dialyzed fetal bovine serum (RPMI+ds) (AID 1963877); note: nearly all actives have a fitted effect of over 30% in size; for Viability: series mostly up to about 46 µM
In short: as §1

[5] = Quantitative highthroughput screen to assess conditional lethalithy of NOMO1 cells grown in Human Plasma-Like Medium with dialyzed fetal bovine serum (HPLM+ds) (AID 1963878); note: nearly all actives have a fitted effect of over 35% in size
In short: as §1

[6] = Quantitative highthroughput screen to assess conditional lethalithy of P12 Ichikawa cells grown in Human Plasma-Like Medium with dialyzed fetal bovine serum (HPLM+ds) (AID 1963879); conditions: Potency: viability; note: nearly all actives have a fitted effect of over 35% in size; for Viability: series mostly up to about 46 µM
In short: as §1

[7] = Quantitative highthroughput screen to assess conditional lethalithy of P12 Ichikawa cells grown in RPMI1640 with dialyzed fetal bovine serum (RPMI+ds) (AID 1963880); conditions: Potency: P12-Ichikawa viability; note: nearly all actives have a fitted effect of over 35% in size
In short: as §1

[8] = Quantitative highthroughput screen to assess conditional lethalithy of P12 Ichikawa cells grown in RPMI1640 with untreated serum (RPMI+s) (AID 1963881); conditions: Potency: viability; note: nearly all actives have a fitted effect of over 35% in size; for Viability: series mostly up to about 46 µM
In short: as §1

[9] = Quantitative highthroughput screen to assess conditional lethalithy of SEM cells grown in Human Plasma-Like Medium with dialyzed fetal bovine serum (HPLM+ds) (AID 1963882); note: nearly all actives have a fitted effect of over 35% in size; for Viability: series mostly up to about 46 µM
In short: as §1

[10] = Quantitative highthroughput screen to assess conditional lethalithy of SEM cells grown in RPMI1640 with unreated serum (RPMI+s) (AID 1963883); note: nearly all actives have a fitted effect of over 35% in size
In short: as §1

[11] = Quantitative highthroughput screen to assess conditional lethalithy of SEM cells grown in RPMI1640 with dialyzed fetal bovine serum (RPMI+ds) (AID 1963884); note: nearly all actives have a fitted effect of over 35% in size; for Viability: series mostly up to about 46 µM
In short: as §1

[12] = Cellular viability qHTS for adrenocortical cancer (ACC) cell line SW-13 (AID 1963989); conditions: SW-13 ACC cells viability, CellTiter-Glo, 48 h; activity (max response): stronger effect = lower value; note: nearly all actives have a fitted effect of over 65% in size;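 for activity (max response): cells grown in serum-free medium with ITS supplement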
In short: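 Viability was read as CellTiter-Glo luminescence after 48 h compound treatment (up to 46 uM final) of SW-13 cells grown serum-free; titration curves were fit with a four-parameter logistic model to give IC50 and efficacy.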

[13] = Cellular viability qHTS for adrenocortical cancer (ACC) cell line NCI-H295R (AID 1963990); note: nearly all actives have a fitted effect of over 60% in size
In short: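 CellTiter-Glo ATP luminescence, read 48 h after compound addition, measured viability of NCI-H295R adrenocortical cells grown serum-free with ITS. Final concentrations spanned up to 46 uM. Data normalized to DMSO and doxorubicin, fitted for IC50 and maximal response.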
Potency is the fitted concentration of half-maximal effect.

Compound | Potency [1] | Potency [2] | Potency [3] | Potency [4] | Potency [5] | Potency [6] | Potency [7] | Potency [8] | Potency [9] | Potency [10] | Potency [11] | activity (max response) [12] | Potency [13] | Potency [12]
COCCCOc1cc(C[C@@H](C[C@H](N)[C@@H](O)C[C@H](C(=O)NCC(C)(C)C(N)=O)C(C)C)C(C)C)ccc1OC | inactive | 168 nM (active) and 5.9 µM (active) | inactive | inactive | inactive | inactive | inactive | inactive | inactive | inactive | inactive | 6.05% (inactive) | inactive | –
CC(C)(C)C(=O)Oc1ccc2c(c1)nc(NC(=O)c1cccc([N+](=O)[O-])c1)n2CCCO | 4.68 µM (active) | 9.34 µM (active) | inactive | inactive | inactive | inactive | inactive | inactive | inactive | inactive | inactive | -24.3% (inactive) | inactive | –
O=S(=O)(O)CCSSCCS(=O)(=O)O | inactive | inactive | inactive | inactive | inactive | inactive | inactive | inactive | inactive | inactive | inactive | 0.678% (inactive) | inactive | –
CC[C@@]1(O)C(=O)OCc2c1cc1n(c2=O)Cc2cc3cc(O)ccc3nc2-1 | 0.0186 µM (active) | 0.0186 µM (active) | 0.118 µM (active) | 0.148 µM (active) | 0.0833 µM (active) | 0.0332 µM (active) | 0.0296 µM (active) | 0.0296 µM (active) | 0.0526 µM (active) | 0.0418 µM (active) | 0.0469 µM (active) | – | 1.58 µM (active) | 0.224 µM (active)
COc1ncc(-c2ccc3c(Nc4cc(Oc5cc(F)cc(F)c5)cc(C(=O)O)c4)c(S(=O)(=O)NC4CC4)cnc3c2)c(OC)n1 | inactive | inactive | inactive | inactive | inactive | inactive | inactive | inactive | inactive | inactive | inactive | – | inactive | –
CC(C)(C)c1cc(C(C)(C)C)c(NC(=O)c2c[nH]c3ccccc3c2=O)cc1O | 11.8 µM (active) | 7.42 µM (active) | inactive | inactive | inactive | inactive | inactive | inactive | inactive | inactive | – | – | 7.08 µM (active) | 6.31 µM (active)
COc1cc([C@@H]2c3cc4c(cc3[C@@H](O[C@@H]3O[C@@H]5CO[C@@H](C)O[C@@H]5[C@H](O)[C@@H]3O)[C@H]3COC(=O)[C@H]23)OCO4)cc(OC)c1O | 0.59 µM (active) | 0.525 µM (active) | 2.09 µM (active) | 2.35 µM (active) | 1.87 µM (active) | 0.935 µM (active) | 0.833 µM (active) | 0.662 µM (active) | 0.526 µM (active) | 0.132 µM (active) | 0.166 µM (active) | – | 20 µM (active) | 11.2 µM (active)
Fc1ccc(Cl)cc1-c1nc(Nc2ccncc2)c2nccnc2n1 | inactive and 18.6 µM (active) | inactive | inactive | inactive | inactive | inactive | inactive | inactive | inactive | inactive | inactive | – | inactive | –
Cc1cnc(Nc2ccc(CN3CCOCC3)cc2)nc1Nc1cccc(S(=O)(=O)NC(C)(C)C)c1 | 0.164 µM (active) | 372 nM (active) and 326 nM (active) | 4.18 µM (active) | 4.69 µM (active) | 4.69 µM (active) | 2.96 µM (active) | 4.18 µM (active) | 4.18 µM (active) | 0.743 µM (active) | 0.469 µM (active) | – | – | 4.47 µM (active) | 15.8 µM (active)
COc1cc(C[C@@H](CO)[C@H](CO)Cc2ccc(O)c(OC)c2)ccc1O | inactive | inactive | inactive | inactive | inactive | inactive | inactive | inactive | inactive | inactive | – | -8.41% (inactive) | inactive | –
CCCCCCCCCCCCCCCCCCCCCCO | inactive | inactive | inactive | inactive | inactive | inactive | inactive | inactive | inactive | inactive | inactive | – | inactive | –
CC(=O)Nc1ccc([C@H](C)C(=O)Nc2ncc(C(C)C)s2)cc1 | 1.66 µM (active) | 4.61 µM (active) | 4.69 µM (active) | 8.33 µM (active) | 7.43 µM (active) | 11.8 µM (active) | 10.5 µM (active) | 11.8 µM (active) | 6.62 µM (active) | 7.43 µM (active) | 7.43 µM (active) | – | 3.55 µM (active) | 1.26 µM (active)
O=C(c1ccc(F)cc1)C1CCN(CCn2c(=O)[nH]c3ccccc3c2=O)CC1 | inactive | 16.8 µM (active) | inactive | inactive | inactive | inactive | inactive | inactive | inactive | inactive | – | -13.7% (inactive) | inactive | –
